The source of these data is PubChem BioAssay.

Left-right determination factor 2 (Homo sapiens), sequence (O00292 whole entry, looked up): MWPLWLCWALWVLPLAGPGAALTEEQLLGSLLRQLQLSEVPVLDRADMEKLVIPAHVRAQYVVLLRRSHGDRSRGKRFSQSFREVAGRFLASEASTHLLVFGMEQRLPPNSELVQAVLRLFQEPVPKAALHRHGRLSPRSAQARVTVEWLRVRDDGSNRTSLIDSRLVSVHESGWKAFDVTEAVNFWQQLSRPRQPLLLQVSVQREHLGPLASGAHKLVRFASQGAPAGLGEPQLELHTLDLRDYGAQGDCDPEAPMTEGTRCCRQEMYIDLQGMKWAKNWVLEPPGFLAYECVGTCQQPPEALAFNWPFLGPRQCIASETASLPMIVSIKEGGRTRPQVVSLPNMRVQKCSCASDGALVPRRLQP

This assay addresses Left-right determination factor 2 (Homo sapiens) (UniProt O00292). The experiment in a line: small molecules binding LEFTY2 protein – biochemical, small-molecule microarray, 635 nm fluorescence scan, primary screen (AID 1110). Particulars: higher = more signal.
For the molecule `CCOC(=O)C1=CCC(c2ccco2)N(S(=O)(=O)c2ccc(C)cc2)C1` (configuration not stated), the composite z-score is 0.297.

For the molecule `COCCOC(=O)N1C(=O)[C@@]2(c3cc(C#CCC(C(=O)OC)C(=O)OC)ccc31)[C@H](C(=O)NC[C@H](O)c1ccccc1)[C@H]1C(=O)O[C@H](c3ccccc3)[C@H](c3ccccc3)N1[C@@H]2c1ccc(OCCO)cc1`, the composite z-score is 0.793.

For the molecule `CCCNC(=O)[C@@]1(Sc2ccc(C)cc2)CC(=O)N(C(C)C)[C@@H]1c1ccc(CO)cc1I`, the composite z-score is -1.7.

`COC(=O)[C@@]1(Cc2ccc(F)cc2)[C@H]2c3cc(C(=O)N4CCCC4)n(C)c3C[C@H]2CN1C(=O)c1ccccc1` gave a composite z-score of -0.917.

Molecule `O=C1O[C@H](c2ccccc2)[C@H](c2ccccc2)N2[C@H]1[C@@H](C(=O)N1CCCCCCC1)[C@]1(C(=O)Nc3ccc(C#CC4(O)CCCCCC4)cc31)[C@H]2c1ccc(O)cc1` displayed a composite z-score of 1.33.

Consider `O=C1O[C@H](c2ccccc2)[C@H](c2ccccc2)N2[C@H]1[C@@H](C(=O)O)[C@]1(C(=O)Nc3ccc(C#CC4(O)CCCCCC4)cc31)[C@H]2c1ccc(O)cc1`, for which the composite z-score is -0.114.

For the molecule `COCCOC(=O)N1C(=O)[C@@]2(c3ccccc31)[C@H](c1ccccc1OCCO)N1[C@H](c3ccccc3)[C@H](c3ccccc3)OC(=O)[C@H]1[C@@H]2C(N)=O`, the composite z-score was determined as 0.574.

Take `NC(=O)[C@@H]1[C@H]2C(=O)O[C@H](c3ccccc3)[C@H](c3ccccc3)N2[C@H](c2ccc(OCCO)cc2)[C@@]12C(=O)Nc1ccc(C#CCCO)cc12`: the composite z-score was -0.483.

With `Cc1cccc([C@H]2C[C@H]3C(Br)=C[C@@H]2C(=O)[C@]32CO2)c1`, the composite z-score was determined as 0.174.

`COc1ccc(C#Cc2ccc3c(c2)[C@]2(C(=O)N3)[C@H](C(=O)Nc3nc4ccccc4s3)[C@H]3C(=O)O[C@H](c4ccccc4)[C@H](c4ccccc4)N3[C@@H]2c2ccccc2OCCO)cc1`: the composite z-score worked out at 0.282.

In turn, `C=CCNC(=O)[C@@H]1[C@H]2C(=O)O[C@H](c3ccccc3)[C@H](c3ccccc3)N2[C@H](c2ccc(OCCO)cc2)[C@@]12C(=O)N(C(=O)OCCOC)c1ccc(C#CCCO)cc12` came in with a composite z-score of 0.909.

For `COCC(=C=CC[C@@H](O)c1cccc(OCCO)c1)CCO`, the composite z-score was -0.313.

Molecule `COCCOC(=O)N1C(=O)[C@@]2(c3cc(C#CC4(O)CCCCCC4)ccc31)[C@H](C(=O)N1CCN(c3ncccn3)CC1)[C@H]1C(=O)O[C@H](c3ccccc3)[C@H](c3ccccc3)N1[C@@H]2c1ccccc1OCCO` yielded a composite z-score of 1.2.

As to `[N-]=[N+]=Nc1ccccc1C[C@]1(C(=O)O)N=C(c2ccc(OCCCO)cc2)O[C@H]1c1ccccc1N=[N+]=[N-]`, the composite z-score worked out at 0.282.

With `NC(=O)NCC#Cc1ccc2c(c1)[C@]1(C(=O)N2)[C@H](C(=O)N2CCN(c3ncccn3)CC2)[C@H]2C(=O)O[C@H](c3ccccc3)[C@H](c3ccccc3)N2[C@@H]1c1ccc(OCCO)cc1`, the composite z-score stood at 0.0996.

`CN(C)C(=O)[C@@]1(Cc2ccccc2)COC(c2ccc(OCCCO)cc2)=N1` showed a composite z-score of -0.906.

The molecule `CCN(CC)c1ccc(N2CC=CC34O[C@@H]5C=CCCOC(=O)C5[C@H]3C(=O)N(CCO)[C@@H]4C2=O)cc1` (some centres not stated) registered a composite z-score of -1.37.

For the molecule `C[C@@H]1ON(c2ccc(I)cc2)[C@H](c2ccc(OC(=O)OC(C)(C)C)cc2)[C@H]1C(=O)N1C(=O)OC[C@H]1Cc1ccccc1`, the composite z-score was determined as 0.628.

For the molecule `COc1cc(CO)cc(I)c1O[C@H]1C=C(C(=O)NCCO)C[C@@H](NCC2CCCCC2)[C@@H]1O`, the composite z-score turned out to be 0.392.

Consider `C=CCNC(=O)[C@@H]1[C@H]2C(=O)O[C@H](c3ccccc3)[C@H](c3ccccc3)N2[C@H](c2ccc(O)cc2)[C@@]12C(=O)Nc1ccc(C#CCC(C(=O)OC)C(=O)OC)cc12`, for which the composite z-score is -0.0742.

As to `CCOC(=O)C1=C[C@@H](c2ccccc2)N(S(=O)(=O)c2ccc(C)cc2)[C@H]1c1ccccc1`, the composite z-score was -0.063.

In the case of `[N-]=[N+]=NC[C@H](Cc1ccccc1)NC(=O)c1ccccc1`, the composite z-score was -0.0257.

The molecule `COc1ccc(C(O)C2C=CC3C(=O)N(c4ccccc4)C(=O)C3N2Nc2ccccc2F)cc1` (configuration not stated) showed a composite z-score of -0.591.

For the molecule `C#C[C@@H](CC)O[Si](C#CCCCC#N)(C(C)C)C(C)C`, the composite z-score turned out to be 0.0737.

`CCCCCCCCCCC(O)C1C=CC2C(=O)N(C)C(=O)C2N1Nc1cc(OC)c(OC)c(OC)c1` (configuration not stated) showed a composite z-score of -1.11.

Regarding `C=C[C@H](C)[C@H](OC(=O)Nc1ccc(OC)cc1)c1ccc(OCCO)cc1`, the composite z-score is -2.08.

Molecule `COCCOC(=O)N1C(=O)[C@@]2(c3cc(C#CC4(O)CCCCCC4)ccc31)[C@H](c1ccc(OCCO)cc1)N1[C@H](c3ccccc3)[C@H](c3ccccc3)OC(=O)[C@H]1[C@@H]2C(=O)Nc1nc2ccccc2s1` displayed a composite z-score of 0.985.
